This is a sample that favours compounds with a hit; in the whole collection about 3.6% have one here.
TGFb SMAD3 inh – blocks TGF-b signaling; 410,000 compounds, 1.2% hits; AID 588855; HepG2 CAGA-GFP TGF-b/SMAD3 reporter, GFP fluorescence, 18 h; TGF-beta stimulated, 500 pg/mL final; Potency, µM (titrated, usually from 46.1 µM), for the others: top-dose activity, negative = inhibition, actives largely listed as inhibitors; further: on the % scale 0 is the no-effect control and ±100 the full control effect; nearly all actives have a fitted effect of over 65% in size
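Using HEPG2 CAGA-GFP reporter cells at 1000 cells/well, we pinned test compounds, stimulated with recombinant TGF-beta (500 pg/mL final) and measured total well GFP after 18 h.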
Nrf2 ARE act – activates Nrf2 signaling. 410,000 compounds, 0.31% hits. Potency, µM (top dose mostly 46.1 µM), without a hit: at the highest dose activation, usual class: activators. AID 624171. AREc32 ARE-luciferase reporter (MCF7-derived line), luminescence, 24 h; further: % of control where 0% means no effect; nearly all actives have a fitted effect of over 65% in size
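ARE-driven firefly luciferase activity in AREc32 cells measured after a 24 hr compound exposure at 37 deg C, using Steady-Glo reagent and a 30 min room-temperature hold.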
A549 tox – counter-screen for Nrf2 inhibitors: cytotoxicity in A549 cells; A549 ARE-Fluc cells, CellTiter-Fluor viability, 18-24 h; Potency, µM (doses to about 46 µM), inactives show top-dose activity change, negative = cytotoxicity, actives largely listed as inhibitors; 390,000 compounds, 0.16% hits; AID 504648; further: on the % scale 0 is the no-effect control and ±100 the full control effect
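A549 ARE_Fluc cells in 5% FBS OPTI-MEM were exposed to compounds in concentration-response for 18-24 h at 37 deg C. Viability was read by CellTiter-Fluor fluorescence (Ex 405/Em 525) after 30 min, before the luciferase read.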
HepG2 tox – counter-screen for TGF-b inhibitors: cytotoxicity in HepG2 cells. 410,000 compounds, 0.76% hits. HepG2 CAGA-GFP viability, ATP luminescence, 18 h. Potency, µM (top dose mostly 46.1 µM), for the others: at the highest dose activity change, negative = cytotoxicity, hits mostly cytotoxic. AID 588856
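CellTiter-Glo luminescence gave cytotoxicity after 18 hours at 37 degrees C. The cells were HepG2 CAGA-GFP in 1% FBS DMEM, stimulated with 500 pg/mL TGF-beta after compound addition. %Activity was normalised to no-cell wells (complete cell-killing) and DMSO (no toxicity), and curves were fitted and classified.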
Nrf2 block – Nrf2 pathway inhibition; A549 ARE-Fluc reporter, luciferase luminescence, 18-24 h; Potency, µM (titrated, usually from 46 µM), for the others: at the top dose activity change, negative = inhibition, actives largely listed as inhibitors; 360,000 compounds, 2.1% hits; AID 504444; further: on the % scale 0 is the no-effect control and ±100 the full control effect; nearly all actives have a fitted effect of over 60% in size
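In this cell-based qHTS, ARE-driven firefly luciferase in A549 cells reports Nrf2 activity; the luminescent signal after BugLite lysis is the measured value, with a prior CellTiter-Fluor read for cell health.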
The depositor's hits bear a star; u = inconclusive; x = no result shown; [ ] = remark or other dose. The call rests on the fitted dose curve; in most records, active means well fitted curve in the direction sought with a large enough effect; inconclusive means small, poorly fitted or top-dose-only effect, or another doubt; inactive means no such curve, though single readings can be large; an effect the other way counts as inactive or inconclusive. Potency means the concentration at half of the fitted maximal effect.

SMILES	TGFb SMAD3 inh	Nrf2 ARE act	A549 tox	HepG2 tox	Nrf2 block
Cc1[nH]c2ccccc2c1C(=O)COC(=O)C1CC(O)CN1S(=O)(=O)c1ccc(Cl)cc1 (stereo unspecified)	u	0%	-3%	-39%	-7%
CC1=C(C(=O)N2CCOCC2)CC(CC(=O)NC(c2ccccc2)c2ccccc2)C(=O)N1CCCN1CCCC1=O (stereo unspecified)	-2%	0%	x	4%	x
C=C(C)C1CC=C(C)/C(=N/NC(=O)COc2ccc(Cl)cc2)C1 (stereo unspecified)	0%	-1%[9.22 µM]	14%	-15%	21%
CC1Cc2ccccc2N1C(=O)CSc1nnc(-c2ccccc2Cl)o1 (stereo unspecified)	-13%	1.8µM*	0%	-9%	-29%
O=C(C=P(c1ccccc1)(c1ccccc1)c1ccccc1)c1ccccc1-c1ccccc1C(=O)C=P(c1ccccc1)(c1ccccc1)c1ccccc1	1µM*	0%	4.6µM*	1.6µM*	2.1µM*
COc1cc(OC)cc(C(=O)Nc2ccc(-c3nc4cc(C(C)C)ccc4o3)cc2)c1	-13%	14%	-4%	-36%	15µM*
COc1ccc([N+](=O)[O-])cc1NC(=O)C(C)Sc1ccc(C)cc1 (stereo unspecified)	0%	0%	-2%	-9%	18µM*
O=C(Nc1cccc(F)c1)C1CCN(S(=O)(=O)c2ccc3[nH]c4c(c3c2)CCCCC4)CC1	-27%	-1%	-30%	-32%	18µM*
CN(C(=O)COC(=O)c1c[nH]c2ccccc12)c1ccccc1	-3%	-1%	x	0%	x
Nc1c(Br)cc(C=O)cc1Br	4%	x	x	-5%	x
CCN(CC)S(=O)(=O)c1ccc(NC(=O)c2ccc(N(C)S(C)(=O)=O)cc2)cc1	u	-1%	u	-3%	x
Cc1cccc2sc(NC(=O)C3CC3)nc12	18%	u	-1%	-5%	u
Cc1ccc(C2CC(=O)N(c3ccc(F)cc3)C3=C2C(=O)CCC3)cc1 (stereo unspecified)	-26%	0%	-3%	-9%	-10%
CCNC(=O)COC(=O)c1cc(-c2ccc(OC)cc2)nc2ccccc12	0%	-1%	-13%[1.84 µM]	-24%	-13%
Cn1c(=O)c2c(nc(CN3CCN(c4ccccc4)CC3)n2CCCc2ccccc2)n(C)c1=O	-10%	2%	-2%	3%	8%
Cc1cccc(NC(=O)CSc2nccn2-c2cccc(Cl)c2)c1C	u	-1%	7%	-18%	x
CC(C)N1CCc2c(sc(NC(=O)c3ccc(S(=O)(=O)N4CCOCC4)cc3)c2C#N)C1	0%	0%	-10%	-31%	-7%
Cc1ccc2nc(-c3ccc(NS(=O)(=O)c4ccc(F)cc4)cc3)sc2c1	u	6%	1%	-38%	u
O=C(CSc1nc2nn(-c3ccccc3)c(=O)c-2c2n1CCCCC2)Nc1cccc(F)c1	-20%	0%	-9%	4%	9.2µM*
COc1ccc(C(=O)Nc2ccc(OC)c([N+](=O)[O-])c2)cc1Br	-2%	0%	-26%	-18%	21µM*
O=C1C2C3C=CC(C3)C2C(=O)N1CCCCCCN1C(=O)C2C3C=CC(C3)C2C1=O (stereo unspecified)	-13%	-1%	1%	1%	15µM*
Clc1ccc(CN2CCc3c([nH]c4ccccc34)C2)cc1Cl	18µM*	-2%	5%	-116%	-7%
COc1ccc(OC)c(NC(=O)c2cnc(Nc3ccc(C)c(Cl)c3)c3ccccc23)c1	-19%	1%	1%	1%	9%[9.27 µM]
Nc1nc2ccccc2n1S(=O)(=O)c1ccc([N+](=O)[O-])cc1	13µM*	19%	x	-85%	x
O=C(CCCC(=O)N(CC(=O)NC1CCCCC1)c1cccc(F)c1)Nc1ccccn1	u	0%	-4%	-9%	3%
C=CCNc1nc(-c2c(C)nc3sccn23)cs1	-12%	5%	-8%	-16%	-16%
CCN(Cc1ccccc1)C(=O)Cn1c(=O)cc(C)c2c(C)nn(-c3cccc(F)c3)c21	19%	-1%	-22%	-2%	21µM*
COc1ccc(-c2ccc3oc(-c4ccc(OC)cc4)c(-c4ccc(OC)cc4)c3c2)cc1	4%	-1%	-1%	11%	-1%

Compound activity as filed in PubChem BioAssay.
